Measurements as given in the supplement of paper PMC13380429.
Counter-ions that a name gives are not always drawn.

System: Vero E6 infected with SARS-CoV-2
Assay: inhibition of SARS-CoV-2 cytopathic effect; higher = more antiviral protection, active = above 15
Conditions: 48 h

Measured: inhibition of SARS-CoV-2 cytopathic effect

CS(=O)(=O)c1ccc(-c2cn3ccccc3n2)cc1 [zolimidine]
inactive: 1 nM -3.68% | 8.33 nM 0.55% | 100 nM 3.07% | 833.33 nM -5.22% | 10000 nM -2.8%

O=[N+]([O-])c1cc(Cl)ccc1S(=O)(=O)N1CCN(Cc2ccccc2)CC1
inactive: 1 nM 2.15% | 8.33 nM 2.13% | 100 nM -0.96% | 833.33 nM 3.68% | 10000 nM -1.65%

COc1ccc(NS(=O)(=O)c2ccc(/N=N/c3ccc(O)c(C(=O)O)c3)cc2)nn1 [salazodine]
inactive: 1 nM 0.92% | 8.33 nM 3.48% | 100 nM 1.53% | 833.33 nM -1.71% | 10000 nM -1.01%

C[C@]12CC[C@@H]3c4ccc(O)cc4CC[C@H]3[C@@H]1CC[C@@H]2O [estradiol]
inactive: 1 nM 1.43% | 8.33 nM 2.24% | 100 nM -0.69% | 833.33 nM -2.04% | 10000 nM -1.69%

Cc1ccc2c(Cl)cc(Cl)c(O)c2n1 [chlorquinaldol]
inactive: 1 nM -1.39% | 8.33 nM -0.32% | 100 nM -1.09% | 833.33 nM -1.86% | 10000 nM 0.43%

FC(F)(F)C(F)(F)C(F)(F)N(C(F)(F)C(F)(F)C(F)(F)F)C(F)(F)C(F)(F)C(F)(F)F [perfluamine]
inactive: 1 nM -4.49% | 8.33 nM -1.58% | 100 nM -5.22% | 833.33 nM -3.78% | 10000 nM -1.62%

c1ccc(NCc2ccc(CNc3ccccn3)cc2)nc1
inactive: 1 nM 0.1% | 8.33 nM 0.65% | 100 nM -3.43% | 833.33 nM -0.24% | 10000 nM -0.68%

CN1c2ccccc2C(NCCCCCCC(=O)O)c2ccc(Cl)cc2S1(=O)=O (stereo not given) [tianeptine]
inactive: 1 nM 6.9% | 8.33 nM -1.19% | 100 nM 0.25% | 833.33 nM 2.13% | 10000 nM -1.2%

O=c1c(O[C@@H]2O[C@H](CO)[C@H](O)[C@H](O)[C@H]2O)c(-c2ccc(O)c(O)c2)oc2cc(O)cc(O)c12 [hyperin]
inactive: 1 nM 0.95% | 8.33 nM 2.27% | 100 nM -0.59% | 833.33 nM -1.62% | 10000 nM 0.59%

COc1ccc(C(=O)CC2(O)C(=O)Nc3c(Cl)ccc(Cl)c32)cc1 (stereo not given)
inactive: 1 nM 2.13% | 8.33 nM 3.01% | 100 nM -1.11% | 833.33 nM 1.43% | 10000 nM -1.83%

C[C@]12CCC(=O)C[C@@H]1CC[C@@H]1[C@@H]2CC[C@]2(C)C=CC[C@@H]12 [androstenone]
inactive: 1 nM -0.13% | 8.33 nM -0.62% | 100 nM -1.17% | 833.33 nM 0.87% | 10000 nM -0.03%

COc1ccccc1OC(=O)C(C)c1ccc(CC(C)C)cc1 (stereo not given) [metoxibutropate]
inactive: 1 nM -3.38% | 8.33 nM -2.87% | 100 nM -1.26% | 833.33 nM -1.98% | 10000 nM -3.16%

CNC(=O)[C@@H](c1ccccc1)N1CCc2cc(OC)c(OC)cc2[C@@H]1CCc1ccc(C(F)(F)F)cc1 [almorexant]
inactive: 1 nM 2.74% | 8.33 nM 2.39% | 100 nM 2.44% | 833.33 nM 1.95% | 10000 nM 1.06%

CC(C)C[C@H](NC(=O)[C@@H](Cc1c[nH]c2ccccc12)NC(=O)[C@H](Cc1ccc(O)cc1)NC(=O)[C@H](CO)NC(=O)[C@H](Cc1c[nH]c2ccccc12)NC(=O)[C@H](Cc1c[nH]cn1)NC(=O)[C@@H]1CCC(=O)N1)C(=O)N[C@@H](CCCNC(=N)N)C(=O)N1CCC[C@H]1C(=O)NCC(N)=O [triptorelin]
inactive: 1 nM -0.4% | 8.33 nM 2.79% | 100 nM 1.66% | 833.33 nM 2.17% | 10000 nM 0.84%

N#C/C(=C1/SCC(c2ccccc2Cl)S1)n1ccnc1 (stereo not given) [lanoconazole]
inactive: 1 nM 0.51% | 8.33 nM 2.17% | 100 nM 4.14% | 833.33 nM 0.83% | 10000 nM 0.48%

COc1cc(N)c(Cl)cc1C(=O)CCC1CCN(CCNS(C)(=O)=O)CC1
inactive: 1 nM -0.46% | 8.33 nM -0.03% | 100 nM 0.79% | 833.33 nM 0.95% | 10000 nM -0.74%

O=C(C[S+]([O-])Cc1ccco1)NC/C=C\COc1cc(CN2CCCCC2)ccn1 (stereo not given) [lafutidine]
inactive: 1 nM -0.4% | 8.33 nM 5.21% | 100 nM 1.21% | 833.33 nM 5.01% | 10000 nM 3.05%

c1ccc2nc(C3=NCCN3)ccc2c1
inactive: 1 nM -1% | 8.33 nM 0.61% | 100 nM 2.25% | 833.33 nM 3.75% | 10000 nM 2.01%

CC(C)(N)CC12CC3CC(CC(C3)C1)C2 [somantadine]
inactive: 1 nM -2.05% | 8.33 nM -1.35% | 100 nM -0.66% | 833.33 nM -1.44% | 10000 nM -6.1%

O=C1CCC[C@@H]2[C@H]3C[C@@H](CN12)[C@@H]1CCCCN1C3 [lupanine]
inactive: 1 nM 2.64% | 8.33 nM 9.38% | 100 nM 5.68% | 833.33 nM 1.8% | 10000 nM -0.17%

CCCCCCCCCCCCCCCC[n+]1ccccc1 [cetylpyridinium]
inactive: 1 nM 1.63% | 8.33 nM 0.22% | 100 nM 1.76% | 833.33 nM -0.25% | 10000 nM -21.9%

COc1ccc(CCc2nc3cc(-c4c(C)noc4C)ccc3n2C[C@H](C)N2CCOCC2)cc1Cl
inactive: 1 nM 0.67% | 8.33 nM 1.61% | 100 nM 0.26% | 833.33 nM -1.13% | 10000 nM 5.31%

C[S+](CC[C@H](N)C(=O)O)C[C@H]1O[C@@H](n2cnc3c(N)ncnc32)[C@H](O)[C@@H]1O (stereo not given in full) [ademetionine]
inactive: 1 nM -2.98% | 8.33 nM -1.8% | 100 nM -2.58% | 833.33 nM -0.06% | 10000 nM 0.19%

NC(=O)CN1CC(c2ccccc2)CC1=O (stereo not given) [phenylpiracetam]
inactive: 1 nM 1.63% | 8.33 nM -10.6% | 100 nM 2.27% | 833.33 nM 1.14% | 10000 nM -0.44%

CC(C)CC(=O)Nc1n[nH]c2c1CN(C(=O)C1CCN(C)CC1)C2(C)C
inactive: 1 nM 0.53% | 8.33 nM -0.22% | 100 nM 0.24% | 833.33 nM 0.59% | 10000 nM 1.78%

C=CCN1CCCC1CNC(=O)c1cc2nn[nH]c2cc1OC (stereo not given) [alizapride]
inactive: 1 nM 0.31% | 8.33 nM 1.78% | 100 nM -1.64% | 833.33 nM -1.24% | 10000 nM -0.58%

O=[N+]([O-])c1cn2c(n1)OC[C@@H](OCc1ccc(-c3ccc(OC(F)(F)F)cc3)nc1)C2
inactive: 1 nM 1.33% | 8.33 nM -0.87% | 100 nM -0.57% | 833.33 nM 4.38% | 10000 nM 0.34%

O=[N+]([O-])c1cccc2c(Br)n[nH]c12 [3-bromo-7-nitroindazole]
inactive: 1 nM 0.35% | 8.33 nM 2.23% | 100 nM 0.07% | 833.33 nM -3.48% | 10000 nM -0.25%

CC(C(=O)O)c1ccc2c(c1)Cc1cccnc1O2 (stereo not given) [pranoprofen]
inactive: 1 nM -0.06% | 8.33 nM 4.49% | 100 nM 2.65% | 833.33 nM 1.95% | 10000 nM -1.17%

COC(c1ccccc1)(c1ccccc1)[C@H](Oc1nc(C)cc(C)n1)C(=O)O [ambrisentan]
inactive: 1 nM -4.05% | 8.33 nM -0.7% | 100 nM -1.38% | 833.33 nM -0.18% | 10000 nM -3.02%

CNCCc1cnc[nH]1 [N-alpha-methylhistamine-dihydrochloride]
inactive: 1 nM 0.16% | 8.33 nM 2.71% | 100 nM 2.12% | 833.33 nM -0.59% | 10000 nM 1.37%

Cc1ccc(-c2cn3c4c(sc3n2)CCCC4)cc1 [pifithrin-cyclic]
inactive: 1 nM -1.71% | 8.33 nM -2.91% | 100 nM 1.98% | 833.33 nM 0.25% | 10000 nM 0.74%

O=C1NC(=O)C(=Cc2ccc(-c3ccc(F)cc3)o2)S1 (stereo in doubt)
inactive: 1 nM -2.32% | 8.33 nM 0.24% | 100 nM -0.68% | 833.33 nM 0.32% | 10000 nM 1.47%

CCC(CC)Nc1nc(C)c(-c2ccc(OC(F)(F)F)cc2OC)nc1OC
inactive: 1 nM 1.38% | 8.33 nM 3.16% | 100 nM 1.61% | 833.33 nM 0.57% | 10000 nM -0.01%

COc1cc(N)c(Cl)cc1C(=O)NC1CCN(Cc2ccccc2)CC1 [clebopride]
inactive: 1 nM -1.61% | 8.33 nM -0.47% | 100 nM -0.47% | 833.33 nM 6.56% | 10000 nM 0.26%

Cc1cc(SCc2sc(-c3ccc(C(F)(F)F)cc3)nc2C)ccc1OCC(=O)O
inactive: 1 nM -0.18% | 8.33 nM 1.2% | 100 nM 0.1% | 833.33 nM 1.79% | 10000 nM -2.99%

COc1cc2c3cc1Oc1cc(ccc1O)C[C@@H]1c4c(cc(OC)c(O)c4Oc4ccc(cc4)C[C@@H]3N(C)CC2)CC[N+]1(C)C [tubocurarine]
inactive: 1 nM -3.23% | 8.33 nM -3.95% | 100 nM -2.68% | 833.33 nM 0.38% | 10000 nM 1.45%

CCCCCCN(CCCCCC)C(=O)Cc1c(-c2ccc(F)cc2)[nH]c2ccccc12
inactive: 1 nM 5.1% | 8.33 nM 3.61% | 100 nM 3.88% | 833.33 nM 0.72% | 10000 nM -4.49%

Cc1cc(=O)[nH]c(=S)[nH]1 [methylthiouracil]
inactive: 1 nM 0.85% | 8.33 nM 2.29% | 100 nM -0.49% | 833.33 nM 1.73% | 10000 nM -0.31%
